# Residue numbers refer to the chain shown, from its start. Whole data set: some 5,800 sequences, median “enrichment r” near 0.54, cut for the highest 2% near 16. Shown is part of a subset that was picked to be rich in the highest values.
# B1: chr5:171862525:171862626:-|3pUTR|ENSG00000072803|msi1|FALSE|unique (ssRNA)
# RNA: GGGAGUUCUACAGUCCGACGAUCGACAGUGCAUGGAAAGGACGUUGGCAUCCAAUUGGCACUCCUUCUCCCUUAUUCAAUAUUAGGUUUGAUUUGCCCUUCGCCAUUGUUUCCAAAGAUCAAGGAAUGUCAAUAACAUUUUAACAACAGAGGAUUGAGCAUCA
# B2: chr7:56101660:56101848:-|3pUTR|ENSG00000106153|msi1|FALSE|unique (ssRNA)
# RNA: GGGAGUUCUACAGUCCGACGAUCUGGAGAGAUGGAAAAUCAGCUCUCAUAACUAAGUUAAUUUAGUAUAAAAAUAGAAUUGAUAGUGAGGGUAUAAAGUGUAACCAUCAGUUAAACCUCUCCUGUCAUUCCUGGCUUCCUUGCCAACAGAGGAUUGAGCAUCA
# B3: chr7:101137467:101137738:+|3pUTR|ENSG00000106366|msi1|FALSE|unique (ssRNA)
# RNA: GGGAGUUCUACAGUCCGACGAUCGUUAAAAGAUGGUAAACCAGAUCUGUCUCCAAGACCUUGGCCUCUCCUUGGAGGACCUUUAGGUCAAACUCCCUAGUCUCCACCUGAGACCCUGGGAGAGAAGUUUGAAGCACAACUCCCCAACAGAGGAUUGAGCAUCA
# B4: chr14:74942539:74942640:-|3pUTR|ENSG00000119630|msi1|total|mutant (ssRNA)
# RNA: GGGAGUUCUACAGUCCGACGAUCGUGUAUUUAUUACCGUCACACUCUUCAGUGACUCCUGCUGGUACCUGCCCUCUAUUUAUCCGCCAACUGUUUCCCUGCUGAAUGCCUCGCUCCCUUCAAGACGAGGGGCAGGGAAGGACACAACAGAGGAUUGAGCAUCA
# B5: chr1:151048051:151048152:+|CDS|ENSG00000143443|unk|FALSE|unique (ssRNA)
# RNA: GGGAGUUCUACAGUCCGACGAUCGACCGCCUGGCUGGACCAGCGGCUGCCGAGCUCUUGGCCGCCACGGUGUCCACCGGCUUUAGCCGGUCGUCCGCCAUUAACGAGGAGGAUGGGUCUUCAGAAGAGGGGGUUGUGAUUAAUCAACAGAGGAUUGAGCAUCA
# B6: chrX:65741840:65741941:+|3pUTR|ENSG00000147065|msi1|total|mutant (ssRNA)
# RNA: GGGAGUUCUACAGUCCGACGAUCAAAUUGUUUUUGGAGGGGUUUAUGCUCAAUCCAUGUUCUAUUUCAGUGCCAAUAAAAUUCCGGAAGACUUCACAGUGACUCAAUCGUUCUUUGUGGUAUGAGUGGGCCGCUGUAAGAUAUCAACAGAGGAUUGAGCAUCA
# B7: chr12:106067485:106067586:-|CDS|ENSG00000074590|msi1|FALSE|unique (ssRNA)
# RNA: GGGAGUUCUACAGUCCGACGAUCCCUGAAGAAGCGAAGCAACAGCGAGCAUCGCUCUCACAGCACUGGCUUCAUUGAAGGUGUAGUUGGUCCUGCCUUACCCUCUACUUUCAAGAUGGAGCAGGACUUGUGCAGGACUGGCGUCAACAGAGGAUUGAGCAUCA
# B8: chr20:53567570:53567671:-|3pUTR|ENSG00000171940|unk|FALSE|unique (ssRNA)
# RNA: GGGAGUUCUACAGUCCGACGAUCUCACAAGCUGAGCCAUAUGUACAUAAUCUAGAUUUUGUUUUCAUAGUUUUGCACUUUUAUAGCCUAUUUUUGAAGAUUAACACAUUUGCAAGAUGAUUGACUCAAUCUUUGCCUAAUCCACAACAGAGGAUUGAGCAUCA
# B9: chr4:168926953:168927063:+|3pUTR|ENSG00000129116|msi1_unk|total|mutant (ssRNA)
# RNA: GGGAGUUCUACAGUCCGACGAUCCAAAAGAGUUUUCUAACAAGGUUAAUACCUCCGUUCUUAACAUUUUUUUUCUUUAUGUGCCGUGUUUUCAUGCUACCUUGGCCGGAAACUUAUUUACAAACCAUAUUAAAAGGCUAAUUUCAACAGAGGAUUGAGCAUCA
# B10: chr12:98549714:98549829:+|3pUTR|ENSG00000120802|unk|total|mutant (ssRNA)
# RNA: GGGAGUUCUACAGUCCGACGAUCGAAGAUGUAUAUUCCGACCAGCACACAAUUUUGAUUUCAAUCCGCCUUAUUCUAAUAUUCCGCUUUCCGAUCUUUCAUACACAUUUUCACGUACUUUGCAAUUGAGACCAGAAAGACUUGCAACAGAGGAUUGAGCAUCA
# B11: chr4:185586528:185586629:-|3pUTR|ENSG00000154556|msi1|FALSE|unique (ssRNA)
# RNA: GGGAGUUCUACAGUCCGACGAUCAUCCAUAUGAUAUGUUGUACAUUUUAUGGAAAUGUAAUAGAAUCUCACACAUUAUUUUAUAGAAAUAGAGUACAGAAGCAUCACAAGUAUUAAAGUUGGUUUUAGCAAGGAUUAGGAUUACAACAGAGGAUUGAGCAUCA
# B12: chrX:131089436:131089558:+|3pUTR|ENSG00000147256|unk|FALSE|unique (ssRNA)
# RNA: GGGAGUUCUACAGUCCGACGAUCGGGAAACCUCAAGUGUAGGUCUAAUUAGUGUUUCUGGGAUCCAAAGUUAGAGGAAAAUUUAGAUUUUAUUGCCUGGAUCUGCUUUAAAGACAAUUGGUGUUUACACCCUCUUGUCAGCAACAACAGAGGAUUGAGCAUCA
# B13: chrX:131089436:131089558:+|3pUTR|ENSG00000147256|unk|total|mutant (ssRNA)
# RNA: B12 RNA with U39C, A40C, U49C, A50C, U71C, A72C, U83C, A84C
# B14: chr4:185586528:185586629:-|3pUTR|ENSG00000154556|msi1|total|mutant (ssRNA)
# RNA: B11 RNA with U61C, A62C, U83C, A84C, U89C, A90C, U126C, A127C, U136C, A137C
# B15: ENSG00000136451:be:win_1601|3pUTR|ENSG00000136451|bound_else_gene|NA|bound_elsewhere_windowed (ssRNA)
# RNA: GGGAGUUCUACAGUCCGACGAUCAAUAUUUACCAGCAACUUAACUUUUAGUUGAUUAAAGCAAAAAGUAAACCAUGAAAUUGGGAGAUUUUAUUACAUUAGUUAAUAAGAGUGUGGUAGCAUUUUUCUCCAAUUUGGCUGGGACAACAGAGGAUUGAGCAUCA
# B16: chr12:98549714:98549829:+|3pUTR|ENSG00000120802|unk|FALSE|unique (ssRNA)
# RNA: B10 RNA with C37U, C38A, C65U, C66A, C83U, C84A, C90U, C91A
# B17: chr4:168926953:168927063:+|3pUTR|ENSG00000129116|msi1_unk|FALSE|overlapping (ssRNA)
# RNA: B9 RNA with C54U, C55A, C83U, C84A, C105U, C106A
# B18: chr12:7729382:7729740:-|three_prime_utr|ENSG00000198178|control|control|control (ssRNA)
# RNA: GGGAGUUCUACAGUCCGACGAUCAUCUACAUAUAAAUGAAAUAUUCUCCCUGGAAAUGUGUUUGGGUUGGCAUCCACCGUUGUAGAAAGCUAAAUUGAUUUUUUAAUUUAUGUGUAAGUUUUGUACAAGGAAUGCCCCUAAAACAACAGAGGAUUGAGCAUCA
# B19: chr7:2728618:2728646:-|3pUTR|ENSG00000146535|msi1_unk|FALSE|overlapping (ssRNA)
# RNA: GGGAGUUCUACAGUCCGACGAUCUUUAAUUUCACUGUUAAUCCUUAUUGUCUUUUUUAUUAAGAUGUUGGAAAAGCAGGAGGUAGUUGUGCCUCAAUUAUUGCAAAAAUGUAACAAUAAAGUUCCUCAAAAUAAGAUCUGUUCCAACAGAGGAUUGAGCAUCA
# Target: MSI1 full-length (mouse, UniProt Q61474 1-362)
# Sequence (Q61474 whole entry): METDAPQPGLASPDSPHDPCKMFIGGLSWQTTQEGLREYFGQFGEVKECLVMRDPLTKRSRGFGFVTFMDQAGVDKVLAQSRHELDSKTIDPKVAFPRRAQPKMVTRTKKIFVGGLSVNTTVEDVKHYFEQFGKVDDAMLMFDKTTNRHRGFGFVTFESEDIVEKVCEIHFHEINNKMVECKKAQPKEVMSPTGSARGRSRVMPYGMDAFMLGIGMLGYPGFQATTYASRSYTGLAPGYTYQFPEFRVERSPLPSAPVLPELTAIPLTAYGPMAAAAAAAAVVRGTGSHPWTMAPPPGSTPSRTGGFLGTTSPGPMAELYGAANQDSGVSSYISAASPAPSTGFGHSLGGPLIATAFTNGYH
# Assay: nsRBNS (natural sequence RNA bind-n-seq); RBNS binding buffer (assumed for nsRBNS): 25 mM Tris pH 7.5, 150 mM KCl, 3 mM MgCl2, 0.01% Triton X-100, 500 ug/ml BSA, 20 U/ml SUPERase-In, 4 C; UNK is unkempt and MSI1 is Musashi-1; names of the RNAs are library labels; protein concentration not given here; high values mean tight binding
row,Binder,binding signal [enrichment R]
1,B1,0.699
2,B2,5.86
3,B3,0.316
4,B4,0.338
5,B5,0.497
6,B6,0.205
7,B7,0.282
8,B8,4.98
9,B9,0.747
10,B10,0.832
11,B11,34.5
12,B12,20.8
13,B13,0.224
14,B14,0.725
15,B15,1.37
16,B16,23.7
17,B17,20
18,B18,0.681
19,B19,0.334

# From article PMC12136788
